Assay results published in PubChem BioAssay AID1499 (Sanford-Burnham Center for Chemical Genomics, 2009).
In all, about 93,000 compounds went through this assay and about 65 (0.07%) were called active.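 The calls were made as follows: active = 10 µM primary screen giving 50% or more activity, confirmed by 40% or more on retest at that dose; inactive = the rest.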 For the sample, actives were picked, then their nearest neighbours and some compounds at random.

The compounds below were run against Integrin beta-2 (Homo sapiens) + Integrin alpha-M (Homo sapiens) (UniProt P05107+P11215) (assay: agonists of integrin CD11b/CD18-fibrinogen binding – K562 cells, luminescence, primary screen (AID 1499)). Conditions: K562 CD11b/CD18 adhesion to fibrinogen, ATPlite luminescence; at 10 µM; active compounds read high.
Chain of Integrin beta-2 (Homo sapiens) + Integrin alpha-M (Homo sapiens) (P05107 whole entry, looked up, other chains not shown): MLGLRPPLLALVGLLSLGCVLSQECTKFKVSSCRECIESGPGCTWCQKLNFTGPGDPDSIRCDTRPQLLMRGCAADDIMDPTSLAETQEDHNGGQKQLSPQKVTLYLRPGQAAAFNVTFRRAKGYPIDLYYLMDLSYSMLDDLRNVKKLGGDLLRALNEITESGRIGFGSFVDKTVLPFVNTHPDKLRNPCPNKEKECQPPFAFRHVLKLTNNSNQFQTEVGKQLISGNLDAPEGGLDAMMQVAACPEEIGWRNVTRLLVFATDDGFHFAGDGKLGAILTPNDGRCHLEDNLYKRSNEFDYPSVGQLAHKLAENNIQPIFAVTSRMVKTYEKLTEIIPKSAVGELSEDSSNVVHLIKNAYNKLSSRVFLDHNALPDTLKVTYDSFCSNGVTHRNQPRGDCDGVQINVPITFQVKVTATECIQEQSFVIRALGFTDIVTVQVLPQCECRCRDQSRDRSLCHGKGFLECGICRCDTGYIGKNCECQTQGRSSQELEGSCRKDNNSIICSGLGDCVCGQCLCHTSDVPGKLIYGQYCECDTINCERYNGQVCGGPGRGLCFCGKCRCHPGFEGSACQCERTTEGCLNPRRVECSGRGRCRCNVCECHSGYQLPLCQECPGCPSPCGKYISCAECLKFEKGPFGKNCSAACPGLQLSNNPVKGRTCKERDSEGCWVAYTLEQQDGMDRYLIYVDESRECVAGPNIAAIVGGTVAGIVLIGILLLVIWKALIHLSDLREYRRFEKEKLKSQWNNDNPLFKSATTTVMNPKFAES

Compound | activation
COC(=O)Cc1ccc(NC(=S)NCc2ccccc2)cc1 | 1.6% (inactive)
Cc1c(Br)c([N+](=O)[O-])nn1CC(=O)Nc1sc2c(c1C(=O)OC(C)C)CCC(C)C2 (stereo not drawn) | 10.3% (inactive)
O=C(NC(=S)Nc1ccc(NC(=O)c2cccs2)cc1)c1ccc([N+](=O)[O-])cc1 | 55.8% (inactive)
CC1CCN(c2ccc(C(=O)NCc3ccc4c(c3)OCO4)cc2[N+](=O)[O-])CC1 | 0.5% (inactive)
O=C(COC(=O)c1cc2c(s1)CCCC2)NCc1ccccc1Cl | -0.1% (inactive)
CCOC(=O)c1cnc2ccc(F)cc2c1Nc1ccc2c(c1)OCCO2 | 4.3% (inactive)
COc1ccc(NC(=O)CN2C(=O)C(c3ccccc3)=NC23CCCCCC3)cc1OC | -1.4% (inactive)
CC(=O)Nc1ccc(S(=O)(=O)N2CCN(c3ccc([N+](=O)[O-])c(NCCN4CCOCC4)c3)CC2)cc1 | 8.9% (inactive)
Oc1c(Br)cccc1/C=N/Nc1c(F)c(F)c(F)c(F)c1F | -10.4% (inactive)
COc1ccc(CCNC(=O)CSc2nc(-c3ccc(OC)c(OC)c3)ccc2C#N)cc1 | 8.9% (inactive)
COc1ccc(CN2C(=O)CC(Cc3ccc(C)cc3)C2=O)cc1OC (stereo not drawn) | -1.2% (inactive)
O=C(COC(=O)Cn1cnc2ccccc2c1=O)NCC12CC3CC(CC(C3)C1)C2 | 5.2% (inactive)
COc1cc(Cl)c(C)cc1NC(=O)COC(=O)c1cc(SC)ccc1Cl | 0.1% (inactive)
CCOc1ccc(CCNC(=O)CSc2cc(=O)n(C)c3ccc(Cl)cc23)cc1OCC | 0.6% (inactive)
OC(COCC1COc2ccccc2O1)CN1CCN(c2ccc(F)cc2)CC1 (stereo not drawn) | 4.1% (inactive)
CCN(c1ccc(NC(=O)COC(=O)CCc2nc3ccccc3n2-c2ccccc2)cc1)C(C)C | 5.2% (inactive)
CCCn1c(SCC(=O)Nc2ccc(C)c(S(=O)(=O)N3CCOCC3)c2)n[nH]c1=O | -1.4% (inactive)
O=C(Nc1cc(C(F)(F)F)ccc1Cl)C(=O)N1CCCCC1 | 10.3% (inactive)
C/C(=N\NS(=O)(=O)c1ccc(Cl)cc1)c1ccc(NC(=O)c2ccco2)cc1 | -2.4% (inactive)
CC1(C)Cc2nc3sc4c(SCC(=O)NC(c5ccccc5)c5ccccc5)ncnc4c3cc2CO1 | 93.6% (active)

Compound | activation
Cc1ccc(OCC(=O)Nc2ccccc2Sc2ccc(Cl)cc2)c([N+](=O)[O-])n1 | -1% (inactive)
C=CCSc1nc(Cc2ccc(Cl)cc2)nc2ccccc12 | 69.1% (active)
CCOC(=O)c1c(/N=C/c2cc(C)ccc2O)sc2c1CCC2 | -6% (inactive)
CC(C)(C)c1ccc(C(=O)NCc2nnc(SCC(=O)N3CCCc4ccccc43)n2-c2ccccc2)cc1 | -4.7% (inactive)
COc1ccc(/C(N)=N/OC(=O)Cc2ccccc2)cc1 | -3.3% (inactive)
O=C1N(c2ccc(Cl)cc2)C(c2ccc(Cl)cc2)N2CCCN12 (stereo not drawn) | 3.2% (inactive)
Cc1ccc(S(=O)(=O)Nc2nc(C)cc(N/N=C/c3ccc(O)cc3)n2)cc1 | 13.5% (inactive)
Cc1nc(-c2ccc(NC(=O)c3cccs3)cc2)cs1 | -4.6% (inactive)
N#CCOc1ccc(C2=NO[C@@H]3[C@@H]4C[C@@H]([C@H]5C(=O)N(c6ccc7c(c6)OCO7)C(=O)[C@@H]45)[C@H]23)cc1 | 0.6% (inactive)
CN(C)CCCO/N=C(\c1ccccc1)c1ccncc1 | 3.7% (inactive)
O=C(Cn1nnc(-c2ccccc2)n1)NCc1ccc2c(c1)OCO2 | -1.1% (inactive)
COc1cc2c3c(c1)/C(=C1/SC(=S)NC1=O)C(=O)N3C(C)(C)C=C2C | -7.7% (inactive)
CC(C)Nc1nnc(SCC(=O)/C=C2\N(C)c3ccccc3C2(C)C)s1 | 0% (inactive)
COc1ccc(NS(=O)(=O)c2ccc(NC(=S)NC(=O)/C=C/c3ccc(C)cc3)cc2)nn1 | 3.8% (inactive)
Cc1cc(C(=O)CSc2nc(N)cc(=O)[nH]2)c(C)n1-c1cccc(F)c1 | 16.6% (inactive)
CN(Cc1cccs1)C(=O)Cc1c[nH]c2ccccc12 | -1.9% (inactive)
COC(=O)N/N=C/c1ccc(-c2ccc(Cl)c(Cl)c2)o1 | -1.3% (inactive)
CCCCNC(=O)CSc1nc2ccc(NC(=O)CSc3nnc(N)s3)cc2s1 | -3.6% (inactive)
Cc1cc(C)c[n+](-c2nc3ccccc3nc2[N-]S(=O)(=O)c2cccs2)c1 | 2.1% (inactive)
Cc1cc(C)c(NC(=S)N2CCCC2C(=O)O)c(C)c1 (stereo not drawn) | -3.4% (inactive)

Compound | activation
CCOc1ccc(NC(=S)NC(=O)/C=C/c2ccc(OC)cc2)c([N+](=O)[O-])c1 | 34.7% (inactive)
c1ccc(C2=Nc3cccc4cccc(c34)N2)cc1 | 7% (inactive)
Cc1ccc(-c2nnc(SCC(=O)N/N=C/c3cccs3)n2-c2ccc(C)cc2)cc1 | 9% (inactive)
O=C(Oc1ccccc1Cl)c1ccc(N2CCOCC2)c([N+](=O)[O-])c1 | -0.9% (inactive)
CCN(CC)S(=O)(=O)c1ccc(C)c(NC(=O)COc2ccc(Br)cc2Cl)c1 | -2.8% (inactive)
CCOC(=O)C1=C(C)N=C2c3ccccc3C(=O)C2C1c1ccc(Br)cc1 (stereo not drawn) | 4.9% (inactive)
Cc1ccc(S(=O)(=O)N2CCN(CC(=O)N/N=C/c3cc([N+](=O)[O-])ccc3Cl)CC2)cc1 | -2.8% (inactive)
Cc1cccc(NC(=S)Nc2ccc3cn[nH]c3c2)c1 | 0.1% (inactive)
N#CC1(NC(=O)COc2ccc3oc4ccccc4c3c2)CCCCC1 | 10.2% (inactive)
C/C(CC1CC(C)(C)OC1=O)=N/Nc1nc(-c2ccccc2)cs1 (stereo not drawn) | -0.2% (inactive)
COc1ccc(C2Nc3ccccc3C(=O)N2c2ccc(F)cc2)cc1Cn1nnc2ccccc21 (stereo not drawn) | -1.9% (inactive)
COc1ccc(Nc2nc(N)nc(CSC(=S)N3CCC(C)CC3)n2)cc1 | 2.4% (inactive)
CNc1ccc(NC(C)=O)cc1[N+](=O)[O-] | 2.9% (inactive)
COc1ccc(C(CC(=O)Nc2ccc(C)cc2)NC(=O)C(F)(F)F)cc1 (stereo not drawn) | -0.4% (inactive)
COc1ccc([N+](=O)[O-])cc1NC(=O)C(C)OC(=O)C1c2ccccc2Oc2ccccc21 (stereo not drawn) | -2.2% (inactive)
CN1CCN(c2ccc(S(=O)(=O)Nc3ccccc3)cc2[N+](=O)[O-])CC1 | -2.2% (inactive)
COc1ccc(NS(=O)(=O)c2ccc(NC(=O)c3ccc(N(C)S(C)(=O)=O)cc3)cc2)cc1 | -3.8% (inactive)
CCN(C(=O)COC(=O)c1c(NC(C)=O)sc(C)c1C)C1CCS(=O)(=O)C1 (stereo not drawn) | 0.3% (inactive)
